What all share (assay): NCI-60 one-dose screen, 48 h (100 = growth as untreated, 0 = no growth, -100 = all killed)
The test system of assay [1] is EKVX NSCLC. The conditions noted are these: 10 µM unless noted.
In assay [2] the test system is SN12C renal. The conditions noted are these: 10 µM unless noted.
The test system of assay [3] is UO-31 renal. Conditions: 10 µM unless noted.
In assay [4] the test system is TK-10 renal. The conditions noted are these: 10 µM unless noted.
Assay [5] concerns ACHN renal. The conditions noted are these: 10 µM unless noted.
Assay [6] relates to A498 renal. The conditions noted are these: 10 µM unless noted.
For assay [7], the system named is CCRF-CEM leukemia. Conditions: 10 µM unless noted.
The subject of assay [8] is MOLT-4 leukemia. The conditions noted are these: 10 µM unless noted.
For assay [9], the system named is SR leukemia. Conditions: 10 µM unless noted.
Assay [10] has as its system RPMI-8226 leukemia. Conditions: 10 µM unless noted.
Assay [11] deals with OVCAR-8 ovarian. Conditions: 10 µM unless noted.
The test system of assay [12] is OVCAR-5 ovarian. The conditions noted are these: 10 µM unless noted.
Assay [13] deals with OVCAR-4 ovarian. Conditions: 10 µM unless noted.
The test system of assay [14] is SK-OV-3 ovarian. Conditions: 10 µM unless noted.
Assay [15] has as its system IGROV1 ovarian. The conditions noted are these: 10 µM unless noted.
Assay [16] has as its system OVCAR-3 ovarian. Conditions: 10 µM unless noted.
For assay [17], the system named is HS 578T breast. Conditions: 10 µM.
Assay [18] has as its system NCI/ADR-RES ovarian. Conditions: 10 µM unless noted.

This is part of a sample that, as a whole, favours compounds with a hit. Of some 83,000 tested, about 20% had one in any assay.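 Method: cells in 96-well plates; compound added at one concentration; 48 h incubation; percent growth measured; values under 10 scored active.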 A number with no mark means an inactive call. The source made the active and inactive calls.

With `Cc1ccc(NC(=O)c2[nH]c(SCCN(C)C)nc2-c2ccc(F)cc2)cc1Nc1ccc2ncn(C)c(=O)c2c1`, the growth in [1] is 75.2%; in assay [2], 64.6%; in assay [3] it was 31.4%; in assay [4] it was 63%; in assay [5], 69%; in assay [6], 61.2%. Further, the growth is 61.6% in assay [7]; 41.2% in assay [8]; -24.9% (active) in [9]; 40.8% in assay [10]; 70% in assay [11]; 42.6% in [12]. Also, the growth in assay [13] is 70.8%; in assay [14], 88.4%; in assay [15], 39.8%; in assay [16], 78.9%; in assay [17], 60.6%; in assay [18] it was 93.2%.

As to `Cc1ccc(NC(=O)c2[nH]c(SCCN(C)C)nc2-c2ccc(F)cc2)cc1C#Cc1cnc2cccnn12`, the growth in assay [1] was 38.2%; in [2] it was 87.3%; in [3] it was -77.2% (active); in assay [4], 105%; in assay [5] it was -88% (active); in [6], 102%. Also, the growth in assay [7] is 1.64% (active); in assay [8], 55.1%; in [9], -35.9% (active); in assay [10] it was -6.17% (active); in [11], -12.2% (active); in assay [12], 11.6%. For the same molecule, the growth in assay [13] is -59.2% (active); in assay [14], 98.5%; in [15], 78.6%; in [16], 102%; in assay [17], 88.3%; in assay [18], 11.1%.

On to `Cc1ccc(NC(=O)c2nc(S(C)(=O)=O)oc2-c2ccc(F)cc2)cc1Nc1ccc2ncn(C)c(=O)c2c1`, for which the growth in [1] was 72.7%; in assay [2], 67.7%; in [3], 72.5%; in assay [4] it was 90.8%; in assay [5] it was 48.4%; in assay [6], 130%. Further, the growth in [7] was 16.3%; in assay [8] it was -5.15% (active); in [9], -12.5% (active); in assay [10], 19.3%; in [11] it was 30.6%; in [12], 102%. In addition, the growth was 104% in [13]; 107% in [14]; 61.4% in [15]; -58.5% (active) in [16]; 106% in assay [17]; 96.2% in [18].

On to `CNC(=O)c1cc(Oc2ccc(NC(=O)c3[nH]c(SC)nc3-c3ccc(F)cc3)cc2)ccn1`, for which the growth is 63.7% in assay [1]; 39.2% in assay [2]; 60.5% in [3]; 88.3% in assay [4]; 39.8% in assay [5]; 61.1% in [6]. The growth is 85.3% in assay [7]; 38.4% in [8]; 63.1% in [9]; 43.8% in [10]; 69.1% in assay [11]; 99.9% in assay [12]. Moreover, the growth is 60.8% in assay [13]; 34.1% in assay [14]; 55% in assay [15]; 88.2% in [16]; 75.7% in [17]; 67.4% in assay [18].

For the molecule `COc1ccc(/C=C(/C(=O)N2CCN(c3ccccc3)CC2)c2cc(OC)c(OC)c(OC)c2)cc1N`, the growth in assay [1] was 41.1%; in [2], 40.1%; in [3] it was 52.1%; in assay [4], 63.5%; in [5], 35.1%; in [6], -2.34% (active). The growth in [7] was 8.84% (active); in assay [8], 10.1%; in [9], 12.5%; in [10], 7.73% (active); in assay [11] it was 19.7%; in [12], 53.2%. Further, the growth is 52.3% in [13]; 36.9% in assay [14]; 36.3% in assay [15]; -43.8% (active) in assay [16]; 36.6% in assay [17]; 7.6% (active) in assay [18].

With `NNC(=O)Cc1ccccc1`, the growth in assay [1] is 81.2%; in assay [2], 93.4%; in [3], 76.2%; in assay [4], 111%; in [5], 78.9%; in [6], 97.2%. Also, the growth was 57.1% in assay [7]; 79.9% in [8]; 88.9% in [9]; 88.4% in assay [10]; 87.6% in assay [11]; 77.1% in [12]. The growth in assay [13] was 97.4%; in [14], 78.4%; in assay [15] it was 97.5%; in [16], 96%; in [17] it was 95.7%; in assay [18] it was 72.2%.

`CCCCN(CCCC)CCCN=c1nc2c(c(N)n1-c1ccccc1)c(=S)n(-c1ccccc1)c(=S)n2-c1ccccc1`: the growth in assay [1] was -74.2% (active); in assay [2], -99.2% (active); in [3] it was -80.9% (active); in [4], -89.6% (active); in [5], -95.8% (active); in assay [6], -100% (active). The growth in assay [7] is -78.4% (active); in assay [8], -55.8% (active); in assay [9], -65.2% (active); in assay [10] it was -53.4% (active); in assay [11], -36.1% (active); in [12] it was -60.2% (active). Further, the growth was -82% (active) in [13]; -86.5% (active) in assay [14]; -70.9% (active) in assay [15]; -100% (active) in assay [16]; -64.6% (active) in assay [17]; -71.1% (active) in [18].

On to `N#Cc1c(NN)n(C2OC(CO)C(O)C2O)c2ncnc(N)c12` (centres undefined), for which the growth in assay [1] was -0.0983% (active); in assay [2], 16.1%; in [3] it was -23.5% (active); in [4], 11.2%; in [5] it was 7.45% (active); in [6], -17.8% (active). The growth in assay [7] was -22.3% (active); in assay [11], 0.0898% (active); in assay [12], 17%; in assay [13] it was 14%; in [14], 2.07% (active); in assay [15], -65.7% (active). The values for the growth in [16], in [17] and in assay [18] were -42.3% (active), 9.12% (active) and 6.9% (active), respectively.

For `Clc1ccc2c(c1)-n1cccc1C(c1ccc3ccccc3c1)=NC2`, the growth was 99.5% in assay [1]; 124% in [2]; 64.8% in assay [3]; 185% in assay [4]; 91.7% in assay [5]; 84.6% in [7]. Besides, the growth in [11] is 102%; in [12], 98.4%; in assay [13] it was 84.2%; in [15] it was 61.4%; in [16], 86.1%; in assay [17], 110%. Besides, the growth in assay [18] was 77.8%.

The values are drawn from PubChem BioAssay (NCI).
